Source: PubChem BioAssay (NCI)
Where “and” joins values, the source holds several entries; their conditions need not be identical. Equal entries are not always repeated. About 83,000 compounds went through this panel and 20% of them were active in at least one assay; those are over-represented in the sample as a whole.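 Negative percent growth values reflect cell death: -40 means 40% of the cells present at the start died, and -100 means all died.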 Calls of active or inactive are those of the source. How the source made its calls: active means growth percent below 10; inactive means the rest.

Columns and labels:
Experiment in all cases: NCI-60 one-dose screen, 48 h (100 = growth as untreated, 0 = no growth, -100 = all killed)
[1] = tested on: NCI-H23 lung
[2] = tested on: NCI-H226 lung
[3] = tested on: NCI-H322M lung; conditions: 10 µM unless noted
[4] = tested on: HOP-62 NSCLC
[5] = tested on: NCI-H460 lung
[6] = tested on: HOP-92 NSCLC
[7] = tested on: NCI-H522 lung
[8] = tested on: A549/ATCC NSCLC
[9] = tested on: 786-0 renal
[10] = tested on: COLO 205 colon; conditions: 10 µM unless noted
[11] = tested on: DU-145 prostate
[12] = tested on: K-562 leukemia
[13] = tested on: MALME-3M melanoma
[14] = tested on: MDA-MB-231 breast
[15] = tested on: RXF 393 renal
[16] = tested on: SF-268 CNS
[17] = tested on: SF-295 CNS
[18] = tested on: SF-539 CNS
[19] = tested on: UACC-257 melanoma
[20] = tested on: M14 melanoma

Measured: growth

CCCCCCCCCCCCCCCCCCOc1cccc(CC(=O)OCC[N+](CC)(CC)CC)c1
inactive: [1]; 10 µM unless noted 35.7% | [2]; 10 µM unless noted 59.6% | [3] 77.7% | [4]; 10 µM unless noted 69.1% | [5]; 10 µM unless noted 67% | [6]; 10 µM unless noted 52.3% | [7]; 10 µM unless noted 38.5% | [8]; 10 µM unless noted 60% | [9]; 10 µM unless noted 58.5% | [10] 47% | [11]; 10 µM unless noted 73.8% | [12]; 10 µM unless noted 31.8% | [13]; 10 µM unless noted 74.1% | [14]; 10 µM unless noted 41.4% | [16]; 10 µM unless noted 61.7% | [17]; 10 µM unless noted 40.9% | [18]; 10 µM unless noted 51.1% | [19]; 10 µM unless noted 114% | [20]; 10 µM unless noted 42.3%
active: [15]; 10 µM unless noted 8.82%

COc1ccc(C2=C(CN)C(O)NC(=NCC(=O)c3ccc4ccccc4c3)N2)cc1 (configuration not stated)
inactive: [1]; 10 µM unless noted 103% | [2]; 10 µM unless noted 100% | [3] 104% | [4]; 10 µM unless noted 98.7% | [5]; 10 µM unless noted 114% | [6]; 10 µM unless noted 113% | [7]; 10 µM unless noted 86% | [8]; 10 µM unless noted 95.5% | [9]; 10 µM unless noted 98.5% | [10] 87.4% | [11]; 10 µM unless noted 107% | [12]; 10 µM unless noted 102% | [13]; 10 µM unless noted 101% | [14]; 10 µM unless noted 103% | [15]; 10 µM unless noted 112% | [16]; 10 µM unless noted 94.1% | [17]; 10 µM unless noted 98.4% | [18]; 10 µM unless noted 90.8% | [19]; 10 µM unless noted 91.3% | [20]; 10 µM unless noted 95.1%

BrC1=C(Br)C(Br)(Br)C(Br)=C1Br
active: [7]; 10 µM unless noted -15.2%
inactive: [1]; 10 µM unless noted 93% | [2]; 10 µM unless noted 91.7% | [3] 107% | [4]; 10 µM unless noted 101% | [5]; 10 µM unless noted 102% | [6]; 10 µM unless noted 105% | [8]; 10 µM unless noted 95.2% | [9]; 10 µM unless noted 82.4% | [10] 69.6% | [11]; 10 µM unless noted 106% | [12]; 10 µM unless noted 32.9% | [13]; 10 µM unless noted 106% | [14]; 10 µM unless noted 73.7% | [15]; 10 µM unless noted 75.1% | [16]; 10 µM unless noted 97.8% | [17]; 10 µM unless noted 113% | [18]; 10 µM unless noted 82.2% | [19]; 10 µM unless noted 84.7% | [20]; 10 µM unless noted 65.2%

C#CCOCC1CN(C)C(=O)O1 (configuration not stated)
inactive: [1]; 10 µM unless noted 111% | [2]; 10 µM unless noted 103% | [3] 114% | [4]; 10 µM unless noted 131% | [5]; 10 µM unless noted 103% | [6]; 10 µM unless noted 97.8% | [7]; 10 µM unless noted 99.7% | [8]; 10 µM unless noted 93.7% | [9]; 10 µM unless noted 110% | [10] 123% | [11]; 10 µM unless noted 107% | [12]; 10 µM unless noted 101% | [13]; 10 µM unless noted 110% | [14]; 10 µM unless noted 110% | [15]; 10 µM unless noted 131% | [16]; 10 µM unless noted 113% | [17]; 10 µM unless noted 105% | [18]; 10 µM unless noted 102% | [19]; 10 µM unless noted 104% | [20]; 10 µM unless noted 107%

CC(=O)/C=C/c1ccc(N(C)Cc2ccc(C(C)(C)C)cc2)cc1
inactive: [1]; 10 µM 75.5% | [2]; 10 µM 85.1% | [4]; 10 µM 97.6% | [5]; 10 µM 96.9% | [6]; 10 µM 77.3% | [7]; 10 µM 77.1% | [8]; 10 µM 89.6% | [9]; 10 µM 97.3% | [11]; 10 µM 96.6% | [12]; 10 µM 59.5% | [13]; 10 µM 89.3% | [14]; 10 µM 103% | [15]; 10 µM 106% | [16]; 10 µM 102% | [17]; 10 µM 88.9% | [18]; 10 µM 98.9% | [19]; 10 µM 84.6% | [20]; 10 µM 79.5%
active: [1]; 100 µM -10.1% | [2]; 100 µM -82.3% | [3] -64.5% [100 µM] | [4]; 100 µM -34.8% | [5]; 100 µM -63.7% | [6]; 100 µM -92.6% | [7]; 100 µM -76.4% | [8]; 100 µM -48.6% | [9]; 100 µM -75% | [11]; 100 µM 0.731% | [12]; 100 µM -12.4% | [13]; 100 µM -88.1% | [14]; 100 µM -70.6% | [15]; 100 µM -90.6% | [16]; 100 µM -76.8% | [17]; 100 µM -30.4% | [18]; 100 µM -69% | [19]; 100 µM -76.5% | [20]; 100 µM -65.3%

Nc1nc2c(s1)CCc1cn(S(=O)(=O)c3ccccc3)cc1-2
inactive: [1]; 10 µM unless noted 94.5% and 104% | [2]; 10 µM unless noted 82.9% | [3] 93.7% and 114% | [4]; 10 µM unless noted 91.5% and 112% | [5]; 10 µM unless noted 95.1% and 101% | [6]; 10 µM unless noted 63.3% | [7]; 10 µM unless noted 82.4% and 92.9% | [8]; 10 µM unless noted 78.5% and 101% | [9]; 10 µM unless noted 92.7% and 104% | [10] 106% and 108% | [11]; 10 µM unless noted 100% and 114% | [12]; 10 µM unless noted 88.6% and 88.2% | [13]; 10 µM unless noted 107% and 98% | [14]; 10 µM unless noted 80.5% and 112% | [15]; 10 µM unless noted 100% and 110% | [16]; 10 µM unless noted 80.6% and 97.7% | [17]; 10 µM unless noted 94.6% and 106% | [18]; 10 µM unless noted 90.9% and 97.8% | [19]; 10 µM unless noted 86.6% and 112% | [20]; 10 µM unless noted 90.4% and 101%
